RE007 growth inh: qHTS Assay for Inhibitors of the HIV-1 protein Vpr; S. pombe RE007 Vpr strain, BacTiter-Glo ATP luminescence, 24 h; Potency, µM (titrated, usually from 92.2 µM), for inactives: at the highest dose activity change, negative = less growth, usual class: inhibitors; 360,000 tested, 0.21% active; AID 651644, 2012; active means well fitted falling curve with a large enough effect; inconclusive means small, poorly fitted or top-dose-only effect; inactive means no such curve, though single readings can be large or run the other way; further: potency means the concentration at half of the fitted maximal effect; on the % scale 0 is the no-effect control and ±100 the full control effect; nearly all actives have a fitted effect of over 50% in size
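Fission yeast RE007 carrying one integrated HIV-1 vpr copy, seeded at OD 0.01 in PMG+AL medium with 23 nL pinned compound. Grown 24 h at 30 degrees; viability read by BacTiter-Glo luminescence after 5 min.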
SARS PLpro yeast-1: qHTS of Yeast-based Assay for SARS-CoV PLP; S. cerevisiae expressing SARS-CoV PLpro, growth rescue; Potency, µM (doses to about 32.9 µM), for inactives: at the highest dose activity, positive = growth rescue, usual class: activators; 330,000 tested, 0.19% active; calls by dose curve; further: potency means the concentration at half of the fitted maximal effect; 0% is about no effect; nearly all actives have a fitted effect of over 55% in size
LmPK inhibitor: qHTS Assay for Inhibitors of Leishmania Mexicana Pyruvate Kinase (LmPK); purified LmPK, Kinase-Glo ATP luminescence, 1 h; Potency, µM (highest dose often 57.5 µM), without a hit: top-dose activity change, negative = inhibition, hits mostly inhibitors; Q27686; 290,000 tested, 0.37% active; AID 1721, 2009; further: potency means the concentration at half of the fitted maximal effect; on the % scale 0 is the no-effect control and ±100 the full control effect
Target sequence (Q27686 whole entry, looked up): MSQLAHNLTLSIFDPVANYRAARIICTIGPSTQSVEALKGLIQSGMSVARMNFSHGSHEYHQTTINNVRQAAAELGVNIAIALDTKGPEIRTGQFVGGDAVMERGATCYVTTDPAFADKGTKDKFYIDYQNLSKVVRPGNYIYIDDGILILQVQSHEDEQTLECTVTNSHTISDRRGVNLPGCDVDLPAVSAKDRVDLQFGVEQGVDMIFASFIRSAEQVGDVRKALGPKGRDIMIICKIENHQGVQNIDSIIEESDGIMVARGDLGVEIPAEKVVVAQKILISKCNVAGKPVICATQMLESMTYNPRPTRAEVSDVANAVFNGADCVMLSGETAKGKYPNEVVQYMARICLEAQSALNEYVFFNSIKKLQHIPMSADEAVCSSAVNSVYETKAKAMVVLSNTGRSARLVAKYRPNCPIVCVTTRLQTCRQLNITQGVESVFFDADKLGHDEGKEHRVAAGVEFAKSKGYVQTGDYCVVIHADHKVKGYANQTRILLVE
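ATP generated from ADP (0.1 mM) and PEP (0.5 mM) by 0.1 nM LmPK over 1 h at room temperature (pH 7.2 imidazole buffer) was detected by coupled luciferase luminescence. Values were normalized to uninhibited and no-enzyme wells.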
Giardia FBPA inh: qHTS Assay for Inhibitors of Fructose-1,6-bisphosphate Aldolase from Giardia Lamblia | Potency, µM (titrated, usually from 59.6 µM), inactives show at the top dose activity, negative = inhibition, hits mostly inhibitors | purified Giardia FBPA | A8B2U2 | 290,000 tested, 0.71% active; further: potency means the concentration at half of the fitted maximal effect; on the % scale 0 is the no-effect control and ±100 the full control effect; nearly all actives have a fitted effect of over 55% in size
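Giardia FBPA (40 nM reagent) was preincubated 10 min at RT with compound (up to 57.5 uM final), then substrate plus GAPDH/TPI/NAD/arsenate coupling system with diaphorase/resazurin was added; resorufin fluorescence (525/598 nm) was read after 20 min.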
Tb PYK inh: qHTS of Trypanosoma Brucei Inhibitors | pyruvate kinase (Trypanosoma brucei), Q57TT1 | TbPYK enzyme, Kinase-Glo Plus ATP luminescence, 45 min | Potency, µM (highest dose often 76.8 µM), inactives show at the highest dose activity, negative = inhibition, most hits filed as inhibitors | 410,000 tested, 0.12% active; further: potency means the concentration at half of the fitted maximal effect; on the % scale 0 is the no-effect control and ±100 the full control effect; nearly all actives have a fitted effect of over 50% in size
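TbPYK + substrate in 50 mM TEA pH 7.2, 100 mM KCl, 10 mM MgCl2, 0.05% BSA, 0.01% Tween-20; cpd pinned; ADP 130 uM final; 45 min RT; Kinase-Glo Plus 10 min; luminescence endpoint.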
SARS PLpro yeast-2: qHTS of Yeast-based Assay for SARS-CoV PLP: Hit Validation; shares compounds with SARS PLpro yeast-1; yeast expressing SARS-CoV PLpro, growth phenotype rescue; calls only; 1,000 tested, 19% active; call rule not given here
* marks the source's active call; other numbers are inactive results; i = inactive; u = inconclusive; x = no result shown; + = active, no number. Most compounds without a hit are left out; they make up all but 1.1% or so of the library. Unless noted, the call rests on the fitted dose curve; in most records, active means well fitted curve in the direction sought with a large enough effect; inconclusive means small, poorly fitted or top-dose-only effect, or another doubt; inactive means no such curve, though single readings can be large; an effect the other way counts as inactive or inconclusive.

SMILES | RE007 growth inh | SARS PLpro yeast-1 | LmPK inhibitor | Giardia FBPA inh | Tb PYK inh | SARS PLpro yeast-2
CC(=O)NCCc1cc2ccc(C)cc2[nH]c1=O | 27% | u | -1% | 0% | 0% | i
O=C(CSc1nc2c([nH]c3ccccc32)c(=O)n1-c1ccc(F)cc1)N1CCCc2ccccc21 | x | x | x | x | 0% | x
CC1CSc2ccccc2NC1=S (stereo unspecified) | -11% | 10µM* | -2% | -28% | -4% | +
COC(=O)Sc1nc(N2CCOCC2)c2c(c1C#N)CC(C)(C)OC2 | -12% | 10µM* | -7% | -9% | -23% | +
Cc1ccc(NC(=O)c2cc(NC(=O)c3ccco3)ccc2N2CCOCC2)cc1 | -3% | -2% | -2% | 7% | 0% | x
CCOC(=O)CC(=O)CSc1nc(CC)c(C)cc1C#N | 8% | -2% | -14% | 2% | -17% | x
COc1ccc(NC(=S)NN2C(C)CCCC2C)cc1 (stereo unspecified) | -11% | 13µM* | -1% | -5% | -13% | +
CC(C)CN1CN(Cc2ccccc2)CNC1=S | -6% | 13µM* | 1% | 1% | 1% | +
COc1cccc([C@@H]2Oc3ccc(OC)cc3C[C@H]2O)c1 | x | x | x | 3% | x | x
CN1CCN(C(=O)c2ccc(S(=O)(=O)c3ccc(Br)cc3)cc2)CC1 | 14% | 11µM* | -2% | 3% | -5% | i
Cc1ccc(C)c(NC(=O)C2CCN(c3nn4c(=O)cc(C)nc4s3)CC2)c1 | x | x | x | x | -6% | x
COc1cccc(C(Nc2ccccn2)c2oc(CO)cc(=O)c2O)c1 (stereo unspecified) | 21% | 11µM* | 18% | u | -8% | i
CCCCCCOC(=O)C(C#N)c1nc2ccccc2nc1N1CCN(C)CC1 (stereo unspecified) | 17% | u | -4% | 4% | -6% | i
CC[C@H](C)[C@H](NC(=O)[C@H](CO)NC(=O)[C@H](C)NC(=O)[C@H](C)NC(=O)[C@H](CCC(N)=O)NC(=O)[C@H](CCCCN)NC(=O)[C@H](CCCN=C(N)N)NC(=O)[C@@H](N)CS)C(=O)N[C@@H](CCCCN)C(=O)N[C@H](C(=O)N[C@@H](C)C(=O)N[C@H](C(=O)N[C@@H](CO)C(=O)O)C(C)C)C(C)C | x | x | x | 4% | x | x
Cc1c(N/N=C(\C#N)C(=O)c2ccc(Cl)cc2)c(=O)n(-c2ccccc2)n1C | 1% | 13µM* | 4% | u | -13% | i
Cc1ccc2c(c1)-c1nc(-c3ccc(Cl)cc3)cc(-c3coc4ccccc4c3=O)c1CO2 | x | x | x | x | 3% | x
CCn1c(SCC(=O)NC2CCCCC2)nnc1-c1ccccn1 | -6% | 3.5µM* | -14% | x | 0% | i
CCc1cccc(NC(=O)CSc2nc3ccccc3nc2N2CCCCC2)c1 | x | x | x | x | 2% | x
Cc1ccc(OC(=O)CSc2nnc(-c3cccs3)o2)cc1C | x | x | x | x | -1% | x
Cc1ccc2c(c1)N(C(=O)N1CCC(C(=O)NCc3ccco3)CC1)CC(C)O2 (stereo unspecified) | x | x | x | x | 2% | x
NC(=S)Cc1nc2n(n1)Cc1ccccc1-2 | 2% | 15% | -2% | u | -4% | x
CCCCCC(=O)N/N=C(\C)c1ccc(N2CCCCC2)cc1 | -11% | 14µM* | -2% | 7% | 3% | i
Cc1c(C=O)c2ccccc2n1Cc1ccc([N+](=O)[O-])cc1 | 39% | u | 3% | 1% | -10% | i
Oc1ccccc1/C=N/Nc1ccccc1 | -2% | -45% | -10% | -5% | 11% | x
O=C(N/N=C/c1cc2c3c(c1O)CCCN3CCC2)c1ccccc1O | u | 2.8µM* | 6% | u | 1% | u
O=C(/C=C/c1ccc(O)cc1)c1ccccc1O | x | x | x | -4% | x | x
O=C(Cc1cnn(-c2ccccc2)c1)c1ccc(O)c(O)c1O | 19% | u | 5% | 3.5µM* | -13% | i
COc1ccc(NC(=O)C2CCCN(S(=O)(=O)c3ccc(Cl)cc3)C2)cc1 (stereo unspecified) | x | x | x | x | -2% | x
Cc1ccccc1C(=O)Nc1ccc(C(=O)N2CCCC(O)c3cc(Cl)ccc32)c(C)c1 (stereo unspecified) | x | x | x | x | -3% | x
